Compounds with a hit are over-represented: about 5.2% of the library has one in this group of screens.
VDR inhibitor: Inhibitors of the vitamin D receptor (VDR): qHTS; Vitamin D3 receptor (Homo sapiens), P11473; VDR-SRC2-3 peptide fluorescence polarization, 2 h; Potency, µM, most hits filed as inhibitors; 400,000 tested, 0.93% active; AID 504847, 2011
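The screen uses fluorescence polarization to detect compounds that interfere with recruitment of the SRC2-3 coactivator peptide to VDR; plates are read after 2 h at room temperature.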
TrxR1 inh: qHTS Assay for Inhibitors of Mammalian Selenoprotein Thioredoxin Reductase 1 (TrxR1): qHTS; Thioredoxin reductase 1, cytoplasmic (Rattus norvegicus), O89049; recombinant rTrxR1, NADPH fluorescence consumption, selenite substrate; Potency, µM (highest dose often 114 µM), actives largely listed as inhibitors; 390,000 tested, 1% active; note: nearly all actives have a fitted effect of over 65% in size
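Rat TrxR1 (90 nM in the dispensed reagent) was pre-reduced with 400 uM NADPH for 5 min at room temperature, then incubated with compound for 15 min. After 400 uM selenite was added, NADPH fluorescence (Ex 340/Em 450 nm) was followed for 8 min.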
TrxR1 substrate: qHTS Assay for Substrates of Mammalian Selenoprotein Thioredoxin Reductase 1 (TrxR1): qHTS; Thioredoxin reductase 1, cytoplasmic (Rattus norvegicus), O89049; purified TrxR1 substrate turnover, NADPH consumption readout; Potency, µM (titrated, usually from 114 µM); 390,000 tested, 0.01% active; note: nearly all actives have a fitted effect of over 50% in size
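Rat TrxR1, dispensed at 90 nM, was prereduced with 400 uM NADPH (final) for 5 min at ~22 deg C, then incubated with compound 15 min before 400 uM selenite. A first-read NADPH fluorescence drop versus no-compound background flagged substrates.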
IDH1 R132H inh: qHTS for Inhibitors of mutant isocitrate dehydrogenase 1 (IDH1): qHTS; Isocitrate dehydrogenase [NADP] cytoplasmic (Homo sapiens), O75874; IDH1-R132H enzyme, NADPH consumption, diaphorase/resazurin fluorescence; Potency, µM (doses to about 76.6 µM), actives largely listed as inhibitors; 390,000 tested, 0.093% active; note: nearly all actives have a fitted effect of over 65% in size
Target sequence (O75874 whole entry R132H, stated change not applied): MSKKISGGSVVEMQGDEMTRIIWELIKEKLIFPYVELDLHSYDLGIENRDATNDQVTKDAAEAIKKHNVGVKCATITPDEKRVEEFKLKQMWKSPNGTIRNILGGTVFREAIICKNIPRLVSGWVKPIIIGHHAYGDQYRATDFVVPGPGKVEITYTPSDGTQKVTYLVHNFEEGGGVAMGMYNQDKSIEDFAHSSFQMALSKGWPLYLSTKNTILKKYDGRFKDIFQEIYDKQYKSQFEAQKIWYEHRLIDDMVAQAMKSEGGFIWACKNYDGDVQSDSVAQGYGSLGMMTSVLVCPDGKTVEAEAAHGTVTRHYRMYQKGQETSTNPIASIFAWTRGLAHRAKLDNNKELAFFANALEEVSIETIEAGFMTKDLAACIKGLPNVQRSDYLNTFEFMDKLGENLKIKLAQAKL
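IDH1-R132H (0.5 ug/mL) preincubated 30 min with compound, then NADPH (0.016 mM) and alpha-KG (2 mM) added; 80 min at RT, pH 7.5. Remaining NADPH coupled via diaphorase/resazurin to fluorescence (540/590 nm); concentration-response curves normalized to no-enzyme control.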
PLK1 PBD inh: qHTS for Inhibitors of PLK1-PDB (polo-like kinase 1 - polo-box domain): Primary Screen; Serine/threonine-protein kinase PLK1 (Homo sapiens), P53350; Plk1 PBD binding of FITC phosphopeptide, fluorescence polarization; Potency, µM, most hits filed as inhibitors; 360,000 tested, 2.8% active; note: series mostly up to about 57 µM; nearly all actives have a fitted effect of over 65% in size
Sfp PPTase inh: qHTS Assay for Inhibitors of Bacillus subtilis Sfp phosphopantetheinyl transferase (PPTase); Potency, µM, usual class: inhibitors; 4'-phosphopantetheinyl transferase ffp (Bacillus subtilis), Q9F4F7; 310,000 tested, 3.5% active; Biochemical Sfp PPTase activity, qHTS;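 note: the enzyme is Sfp with the accession as filed and its product quenches rhodamine fluorescence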
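Buffer: 50 mM Hepes-Na pH 7.6, 10 mM MgCl2, 0.01% Nonidet P-40, 0.01% BSA. Enzyme 15 nM, pre-exposed to compound 15 min; substrates then added and fluorescence change tracked over 30 min.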
A number is an active result; - = inactive; ? = inconclusive; . = not tested or not shown; [ ] = another dose, or the depositor's remark. Calls come from the whole dose curve; as a rule, active = well fitted curve in the direction sought with a large enough effect; inconclusive = small, poorly fitted or top-dose-only effect, or another doubt; inactive = no such curve, though single readings can be large; an effect the other way counts as inactive or inconclusive.

SMILES	VDR inhibitor	TrxR1 inh	TrxR1 substrate	IDH1 R132H inh	PLK1 PBD inh	Sfp PPTase inh
COc1ccc(S(=O)(=O)N2CCN(Cc3ccc(Cl)cc3)CC2)cc1	-	-	-	-	-	-
O=C1CCCC2=C1C(c1ccco1)Nc1ccc3ccccc3c12 (stereo not drawn)	-	40µM	-	-	24µM	45µM
Nc1ccc(N)c(C(=O)O)c1	?	?	-	-	24µM	?
CCNc1ncc2nc(-c3ccc(F)cc3)c(=O)n(CCc3ccccc3)c2n1	-	.	.	.	.	-
COc1ccc(-c2nc(CSCC(=O)NCCc3ccc(C)cc3)c(C)o2)cc1OC	-	-	-	-	.	.
COc1cc(CN2CCCC(CO)(Cc3cccc(Cl)c3)C2)cc2c1OCO2 (stereo not drawn)	?	-	-	-	21.2µM	?
Cc1cc(C(=O)OCC(=O)NCc2ccccc2)c2ccccc2n1	-	-	-	-	-	.
CO[C@H]1/C=C\O[C@@]2(C)Oc3c(C)c(O)c4c(O)c(c(C=NN5CCN(C6CCCC6)CC5)c(O)c4c3C2=O)NC(=O)C(C)=CC=C[C@H](C)[C@H](O)[C@@H](C)[C@@H](O)[C@@H](C)[C@H](OC(C)=O)[C@H]1C	.	-	-	.	.	.
CCOc1ccc(-c2nc(CSCC(=O)NC3CCCc4ccccc43)c(C)o2)cc1 (stereo not drawn)	-	-	-	-	-	22µM
Cc1nnc(SCC(=O)Nc2ccc3c(c2)OCCO3)n1N	-	-	-	-	-	-
CC(=O)Nc1ccc(NC(=O)CCc2c(C)nc3c(c(C)nn3-c3ccc(C)cc3)c2C)cc1	-	-	-	.	.	.
CC(C)(C)Cc1nnc(NC(=O)c2ccc3c(c2)OCO3)s1	?	-	-	-	15µM	-
O=C(COC(=O)c1ccccc1Oc1ccccc1)Nc1ccc(Br)cc1	.	-	-	.	.	.
NS(=O)(=O)c1ccc(CCNC(=O)c2cccc3ccccc23)cc1	-	?	-	-	-	-
O=c1[nH]cnc2scc(-c3ccc(F)cc3)c12	-	-	-	-	-	-
c1ccc(-c2nc(N3CCCC3)nc3ccccc23)cc1	-	-	-	-	-	40µM
CCN1CCN(CCC(=O)Nc2ccc(Br)cc2)CC1	-	-	-	-	-	?
CCCc1cc(=O)[nH]c(SCC(=O)Nc2c(C)n(C)n(-c3ccccc3)c2=O)n1	-	-[2.29 µM]	-[2.29 µM]	-	-	.
CCOC(=O)c1noc2ncnc(N(CCC(=O)OC)c3ccccc3)c12	-	-	-	-	.	.
C=CCn1c(=O)c2ccccc2n2c(SCC(=O)N(C)C)nnc12	-	-	-	-	-	-
COc1ccc(C2CC(c3cccs3)=NN2C(=O)CCl)cc1OC (stereo not drawn)	-	7.94µM	-	-	-	-
COCCCCC(=NOCCN)c1ccc(C(F)(F)F)cc1	-	.	.	.	.	-
CC1C(=O)N(Cc2cn(Cc3ccco3)nn2)CCS(=O)(=O)N1Cc1ccc(-c2ccc(F)nc2)cc1 (stereo not drawn)	.	.	.	-	-	.
CCOC(=O)c1ccc(C(=O)OCC)c(NC(=S)Nc2ccc([N+](=O)[O-])cc2OC)c1	-	?	-	-	-	-
CC(C)(C)C(=O)Nc1cccc(C(=O)c2cccc(NC(=O)C(C)(C)C)c2)c1	-	-	-	-	24µM	-
SMILES	VDR inhibitor	TrxR1 inh	TrxR1 substrate	IDH1 R132H inh	PLK1 PBD inh	Sfp PPTase inh
N=C(N)S/C=C\C(=O)O	28µM	.	.	.	.	7.9µM
O=C(CN1CCN(c2ncccn2)CC1)Nc1ccccc1-n1cccc1	-	-	-	-	-	79µM
O=C(NCCc1ccccc1)C(c1cccs1)N(C(=O)c1csnn1)C1CC1 (stereo not drawn)	-	-	-	-	-	-
COC(=O)c1ccc(NC(=S)N2CCC(C(N)=O)CC2)cc1	-	-	-	-	?	32µM
COc1ccccc1NC(=O)CSc1nc2ncccc2[nH]1	-	-	-	-	-	-
O=C(NNC(=O)c1ccccc1[N+](=O)[O-])c1ccccc1[N+](=O)[O-]	-	-	-	-	27µM	-
CCN1C(=O)N/C(=C/c2ccc(C)o2)C1=O	89.1µM	?	-	-	-	-
O=C(O)c1ccc(NC(=S)NC2CCCCC2)cc1	-	-	-	-	-	?
COc1ccc2[nH]c(=O)c(CN(CCc3ccccc3)C(C)=O)cc2c1	-	-	-	-	-	-
CC(C)CC(=O)O/N=C1\C(=O)N(c2ccccc2)c2ccccc21	-	-	-	-	29.9µM	-
COc1ccc(N(Cc2cccs2)C(=O)COc2ccc([N+](=O)[O-])cc2)cc1	-	-	-	-	.	.
C=C(C(=O)c1ccccc1)C(C)CC(=O)c1ccccc1 (stereo not drawn)	79µM	-[11.4 µM]	-[11.4 µM]	-	-	-
O=[N+]([O-])c1ccc(Sc2cccc3cccnc23)c([N+](=O)[O-])c1	?	-	-	-	6.7µM	?
COc1ccc(N2C(=O)CC(Sc3n[nH]c(-c4cccc(C)c4)n3)C2=O)cc1 (stereo not drawn)	-	?	-	-	?	3.2µM
Cc1noc(NS(=O)(=O)c2ccc(NC(=O)CSc3nc4ccccc4s3)cc2)c1C	?	-	-	-	17µM	50µM
CCCC(=O)N(c1ccc2oc(C)c(C(C)=O)c2c1)S(=O)(=O)c1ccc(C(=O)O)cc1	-	-	-	-	-	-
CCN(CC)C(=O)c1sc(NC(=O)C(C)Sc2nc(-c3ccccc3)cc(C(F)(F)F)n2)c(C(=O)OC)c1C (stereo not drawn)	35µM	-	-	-	.	.
Fc1cccc(NC(=S)Nc2cccnc2)c1	-	-	-	-	?	35µM
CCCCC(=O)Nc1ccc(C(=O)NNC(=S)NC(=O)c2ccccc2[N+](=O)[O-])cc1	-	-	-[0.0914 µM]	-	-	35µM
O=C(O)c1cccc(N2C(=O)c3cccc4cccc(c34)C2=O)c1	-	-	-	-	-	-
Cc1ccc2c(c1)c(CC(NC(=O)c1ccccc1Oc1ccccc1)C(=O)O)cn2C(=O)OCc1ccccc1 (stereo not drawn)	32µM	.	.	.	.	-
CCc1ccccc1NC(=O)c1cnn2c(C(F)(F)F)cc(-c3ccc(OC)c(OC)c3)nc12	-	-	-	-	.	.
CS(=O)(=O)N(Cc1cccc(CN(C(C(=O)O)c2ccccc2)S(C)(=O)=O)c1)C(C(=O)O)c1ccccc1 (stereo not drawn)	?	50µM	-	-	-	?
